For eight compounds, Percent Effect results are on record in ChEMBL document CHEMBL3988442, “University of Dundee, Small-Polar-MMV Screening Library” (2021).

For some of these results: Results with a measured potency or affinity are listed apart.

What all share (set-up): scale not given: direction of the effect not stated beside the values
For assay [1], the target named is Protein translocase subunit SecA (Escherichia coli (strain K12)) (UniProt P10408). The experiment in a line: Assay to Identify E. coli SecA ATPase Inhibitors. It counts as functional. The conditions noted are these: 30 µM.
In assay [2] the target is T1, Ubiquitin-activating enzyme e1, putative (Leishmania donovani (strain BPK282A1)) (UniProt E9BSI1).
T1 sequence (whole entry): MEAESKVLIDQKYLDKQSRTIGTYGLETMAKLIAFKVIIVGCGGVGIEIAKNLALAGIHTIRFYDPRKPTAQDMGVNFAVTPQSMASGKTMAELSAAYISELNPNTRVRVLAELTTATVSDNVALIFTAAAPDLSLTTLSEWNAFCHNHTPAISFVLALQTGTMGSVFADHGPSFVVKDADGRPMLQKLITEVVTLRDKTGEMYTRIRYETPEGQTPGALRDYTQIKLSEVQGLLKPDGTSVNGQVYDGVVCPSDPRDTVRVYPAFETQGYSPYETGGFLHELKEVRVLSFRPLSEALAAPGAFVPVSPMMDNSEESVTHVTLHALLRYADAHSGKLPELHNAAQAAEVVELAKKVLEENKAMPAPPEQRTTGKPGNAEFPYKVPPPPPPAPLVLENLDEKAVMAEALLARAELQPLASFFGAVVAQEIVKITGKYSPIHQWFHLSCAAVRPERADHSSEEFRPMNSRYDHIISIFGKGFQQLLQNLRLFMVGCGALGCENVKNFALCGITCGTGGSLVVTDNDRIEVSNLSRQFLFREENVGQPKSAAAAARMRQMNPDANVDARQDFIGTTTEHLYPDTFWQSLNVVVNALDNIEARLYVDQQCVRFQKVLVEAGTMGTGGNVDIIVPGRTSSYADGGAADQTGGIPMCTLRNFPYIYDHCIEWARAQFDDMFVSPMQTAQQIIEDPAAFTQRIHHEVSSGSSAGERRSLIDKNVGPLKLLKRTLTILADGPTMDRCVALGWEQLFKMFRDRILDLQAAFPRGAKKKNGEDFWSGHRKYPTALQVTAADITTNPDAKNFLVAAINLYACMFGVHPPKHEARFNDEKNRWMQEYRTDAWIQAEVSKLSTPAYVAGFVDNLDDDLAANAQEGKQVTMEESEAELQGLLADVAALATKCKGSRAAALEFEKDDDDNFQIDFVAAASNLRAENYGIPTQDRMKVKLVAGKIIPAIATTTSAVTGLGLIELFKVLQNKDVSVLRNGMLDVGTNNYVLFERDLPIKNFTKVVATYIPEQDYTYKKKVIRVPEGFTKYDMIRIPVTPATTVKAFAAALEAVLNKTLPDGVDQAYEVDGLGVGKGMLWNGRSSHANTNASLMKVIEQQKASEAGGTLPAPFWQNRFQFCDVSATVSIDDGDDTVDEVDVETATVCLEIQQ
The experiment in a line: Leishmania donovani Ubiquitin Activating Enzyme (LdE1). The format is functional. The conditions noted are these: 30 µM.

Assay [3] addresses AMP-activated protein kinase, AMPK (Homo sapiens) (UniProt P54646+O43741+P54619+Q9UGJ0+Q9Y478+Q13131+Q9UGI9). Kind of assay: AMP-dependent Kinase enzyme assay. An in vitro enzyme assay that detects ADP turnover that is directly proportional to AMPK activity. This uses naive AMPK that is activated during the assay with MK-8722. It counts as functional. Particulars: 30 µM.
The target in assay [4] is Sialic acid-binding Ig-like lectin 9 (Homo sapiens) (UniProt Q9Y336). The experiment in a line: Hs-Siglec9 ALPHAscreen SOP 20170721. Particulars: 10 µM. (In general: Alpha assays give light when donor and acceptor beads are brought close together.)
The next assay relates to Trypanosoma cruzi. The experiment in a line: Trypanosoma cruzi phosphomannomutase and mannose-1-phosphate guanylyltransferase assay. It counts as functional. The conditions noted are these: 10 µM.
The target in assay [5] is T2, Arginase-2, mitochondrial (Homo sapiens) (UniProt P78540).
T2 sequence (whole entry): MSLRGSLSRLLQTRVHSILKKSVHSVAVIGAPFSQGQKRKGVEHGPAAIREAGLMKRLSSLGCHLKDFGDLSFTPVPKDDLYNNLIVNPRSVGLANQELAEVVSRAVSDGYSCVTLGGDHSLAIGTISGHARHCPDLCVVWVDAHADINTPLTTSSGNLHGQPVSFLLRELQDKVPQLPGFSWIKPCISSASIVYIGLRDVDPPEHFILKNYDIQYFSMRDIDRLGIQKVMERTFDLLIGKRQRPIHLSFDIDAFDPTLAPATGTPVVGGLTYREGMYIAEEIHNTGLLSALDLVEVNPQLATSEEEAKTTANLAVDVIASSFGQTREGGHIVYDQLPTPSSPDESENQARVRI
Kind of assay: in vitro enzyme assay to detect the production of urea directly proportional to the activity of Arginase II. Note: in the data most compounds retested in dose-response had high values. The format is functional. The conditions noted are these: 33.3 µM.

Assay [6] concerns the target T3, Proteasome subunit beta (Trypanosoma cruzi) (UniProt O96673).
T3 sequence (whole entry): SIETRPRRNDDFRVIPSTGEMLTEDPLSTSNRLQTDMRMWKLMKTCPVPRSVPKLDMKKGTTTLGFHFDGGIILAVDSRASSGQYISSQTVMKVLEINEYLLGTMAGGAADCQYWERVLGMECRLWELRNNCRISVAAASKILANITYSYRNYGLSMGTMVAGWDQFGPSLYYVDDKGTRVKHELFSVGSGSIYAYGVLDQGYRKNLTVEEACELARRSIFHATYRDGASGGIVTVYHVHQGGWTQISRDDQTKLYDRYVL
The experiment in a line: Trypanosoma cruzi proteasome chymotrypsin-like activity (TcProtChymo) assay. Note: in the data most compounds retested in dose-response had high values. The format is functional. The conditions noted are these: 9.37 µM.

The species entered for the next assay is Homo sapiens. Kind of assay: To identify inhibition of the IFN signalling (Jak-Stat) pathway via expression of an eGFP reporter gene under the control of an IFN-stimulated response element (ISRE) containing MxA promoter. The format is functional. The conditions noted are these: 30 µM.
Assay [7] deals with T4, Tyrosyl-tRNA synthetase, putative (Trypanosoma cruzi (strain CL Brener)) (UniProt Q4DSP6).
T4 sequence (whole entry): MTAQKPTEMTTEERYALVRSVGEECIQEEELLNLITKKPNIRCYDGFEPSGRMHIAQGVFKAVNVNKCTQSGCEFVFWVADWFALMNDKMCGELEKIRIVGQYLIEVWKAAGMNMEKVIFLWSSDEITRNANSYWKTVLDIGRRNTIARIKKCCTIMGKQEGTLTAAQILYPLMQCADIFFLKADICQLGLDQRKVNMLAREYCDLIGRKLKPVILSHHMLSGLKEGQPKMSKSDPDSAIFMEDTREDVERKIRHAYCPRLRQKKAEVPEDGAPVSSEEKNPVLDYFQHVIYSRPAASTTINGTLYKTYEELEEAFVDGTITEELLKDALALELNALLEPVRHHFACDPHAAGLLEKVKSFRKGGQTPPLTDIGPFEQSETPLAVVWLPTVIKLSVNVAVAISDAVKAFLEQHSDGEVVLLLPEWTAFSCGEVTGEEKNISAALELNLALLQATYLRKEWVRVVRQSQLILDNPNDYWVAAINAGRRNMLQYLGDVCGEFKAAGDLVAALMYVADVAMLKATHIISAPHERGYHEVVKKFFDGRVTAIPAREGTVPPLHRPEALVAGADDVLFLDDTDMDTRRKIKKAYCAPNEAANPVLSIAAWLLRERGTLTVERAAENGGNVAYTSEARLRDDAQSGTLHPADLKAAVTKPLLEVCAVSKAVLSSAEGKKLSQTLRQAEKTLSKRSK
Kind of assay: Trypanosoma cruzi tyrosyl tRNA synthetase (TcYRS) _High Tyrosine SOP. Note: in the data most compounds retested in dose-response had high values. Particulars: 30 µM. It counts as functional.

The target of assay [8] is T4, Tyrosyl-tRNA synthetase, putative (Trypanosoma cruzi (strain CL Brener)). The experiment in a line: Trypanosoma cruzi tyrosyl tRNA synthetase (TcYRS) SOP. The format is functional. Particulars: 30 µM.
In assay [9] the target is Chromo domain-containing protein 1 (Saccharomyces cerevisiae (strain ATCC 204508 / S288c) (Baker's yeast)) (UniProt P32657). Kind of assay: ScCHD-1 Enzyme Inhibition Assay. Note: in the data most compounds retested in dose-response had high values. Particulars: 30 µM. It counts as functional.
Chromo domain-containing protein 1 (Saccharomyces cerevisiae (strain ATCC 204508 / S288c) (Baker's yeast)), sequence (P32657 whole entry, the tested form may be a part): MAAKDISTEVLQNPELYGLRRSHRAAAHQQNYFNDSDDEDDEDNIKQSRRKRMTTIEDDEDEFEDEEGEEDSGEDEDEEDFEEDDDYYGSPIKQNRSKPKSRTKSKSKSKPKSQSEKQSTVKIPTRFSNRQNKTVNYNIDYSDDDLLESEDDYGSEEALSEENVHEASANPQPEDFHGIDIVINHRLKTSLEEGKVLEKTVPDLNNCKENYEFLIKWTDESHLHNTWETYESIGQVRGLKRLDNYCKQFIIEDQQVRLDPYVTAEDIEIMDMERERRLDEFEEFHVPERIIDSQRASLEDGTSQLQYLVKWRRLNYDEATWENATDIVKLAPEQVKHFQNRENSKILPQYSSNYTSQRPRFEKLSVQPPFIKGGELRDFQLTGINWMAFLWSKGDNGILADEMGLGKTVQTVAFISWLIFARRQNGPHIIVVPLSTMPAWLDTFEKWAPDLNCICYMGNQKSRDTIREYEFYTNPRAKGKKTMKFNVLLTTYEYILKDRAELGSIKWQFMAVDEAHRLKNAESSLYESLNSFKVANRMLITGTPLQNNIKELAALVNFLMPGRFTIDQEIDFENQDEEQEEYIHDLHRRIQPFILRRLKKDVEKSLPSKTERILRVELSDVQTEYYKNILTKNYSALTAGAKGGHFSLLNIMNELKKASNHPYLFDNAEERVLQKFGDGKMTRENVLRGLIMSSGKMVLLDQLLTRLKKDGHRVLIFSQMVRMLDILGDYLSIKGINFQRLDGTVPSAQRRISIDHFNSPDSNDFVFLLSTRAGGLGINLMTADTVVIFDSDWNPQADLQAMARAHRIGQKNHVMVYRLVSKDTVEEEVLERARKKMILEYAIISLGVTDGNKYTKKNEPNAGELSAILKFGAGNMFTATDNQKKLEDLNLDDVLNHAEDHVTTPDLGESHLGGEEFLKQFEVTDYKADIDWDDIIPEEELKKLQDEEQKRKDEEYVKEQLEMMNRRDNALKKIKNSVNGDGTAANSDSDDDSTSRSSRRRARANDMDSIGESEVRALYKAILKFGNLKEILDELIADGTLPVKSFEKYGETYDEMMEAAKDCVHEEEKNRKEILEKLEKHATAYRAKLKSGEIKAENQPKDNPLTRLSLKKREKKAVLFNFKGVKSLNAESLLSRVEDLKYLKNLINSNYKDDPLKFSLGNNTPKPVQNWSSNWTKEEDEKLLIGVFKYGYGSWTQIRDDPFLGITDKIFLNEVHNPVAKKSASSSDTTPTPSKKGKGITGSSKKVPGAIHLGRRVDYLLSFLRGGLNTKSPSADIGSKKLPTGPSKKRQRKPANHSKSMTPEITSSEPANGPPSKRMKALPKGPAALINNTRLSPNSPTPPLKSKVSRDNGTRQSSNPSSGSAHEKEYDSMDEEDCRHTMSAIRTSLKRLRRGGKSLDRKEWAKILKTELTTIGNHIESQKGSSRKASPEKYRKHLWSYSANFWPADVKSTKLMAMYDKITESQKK

Sialic acid-binding Ig-like lectin 9 (Homo sapiens), sequence (Q9Y336 whole entry): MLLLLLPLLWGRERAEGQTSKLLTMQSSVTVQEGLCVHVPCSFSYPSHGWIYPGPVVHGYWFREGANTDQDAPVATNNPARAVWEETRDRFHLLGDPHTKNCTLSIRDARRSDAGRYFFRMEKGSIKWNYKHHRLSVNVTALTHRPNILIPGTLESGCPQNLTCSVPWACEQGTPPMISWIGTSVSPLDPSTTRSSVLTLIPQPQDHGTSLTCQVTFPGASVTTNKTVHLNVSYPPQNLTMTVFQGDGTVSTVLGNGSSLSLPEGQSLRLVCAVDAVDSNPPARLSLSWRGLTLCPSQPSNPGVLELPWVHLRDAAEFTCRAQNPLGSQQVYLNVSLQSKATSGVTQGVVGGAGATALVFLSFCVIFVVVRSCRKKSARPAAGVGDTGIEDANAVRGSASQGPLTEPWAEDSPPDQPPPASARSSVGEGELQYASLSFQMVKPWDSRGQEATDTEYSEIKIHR
Protein translocase subunit SecA (Escherichia coli (strain K12)), sequence (P10408 whole entry): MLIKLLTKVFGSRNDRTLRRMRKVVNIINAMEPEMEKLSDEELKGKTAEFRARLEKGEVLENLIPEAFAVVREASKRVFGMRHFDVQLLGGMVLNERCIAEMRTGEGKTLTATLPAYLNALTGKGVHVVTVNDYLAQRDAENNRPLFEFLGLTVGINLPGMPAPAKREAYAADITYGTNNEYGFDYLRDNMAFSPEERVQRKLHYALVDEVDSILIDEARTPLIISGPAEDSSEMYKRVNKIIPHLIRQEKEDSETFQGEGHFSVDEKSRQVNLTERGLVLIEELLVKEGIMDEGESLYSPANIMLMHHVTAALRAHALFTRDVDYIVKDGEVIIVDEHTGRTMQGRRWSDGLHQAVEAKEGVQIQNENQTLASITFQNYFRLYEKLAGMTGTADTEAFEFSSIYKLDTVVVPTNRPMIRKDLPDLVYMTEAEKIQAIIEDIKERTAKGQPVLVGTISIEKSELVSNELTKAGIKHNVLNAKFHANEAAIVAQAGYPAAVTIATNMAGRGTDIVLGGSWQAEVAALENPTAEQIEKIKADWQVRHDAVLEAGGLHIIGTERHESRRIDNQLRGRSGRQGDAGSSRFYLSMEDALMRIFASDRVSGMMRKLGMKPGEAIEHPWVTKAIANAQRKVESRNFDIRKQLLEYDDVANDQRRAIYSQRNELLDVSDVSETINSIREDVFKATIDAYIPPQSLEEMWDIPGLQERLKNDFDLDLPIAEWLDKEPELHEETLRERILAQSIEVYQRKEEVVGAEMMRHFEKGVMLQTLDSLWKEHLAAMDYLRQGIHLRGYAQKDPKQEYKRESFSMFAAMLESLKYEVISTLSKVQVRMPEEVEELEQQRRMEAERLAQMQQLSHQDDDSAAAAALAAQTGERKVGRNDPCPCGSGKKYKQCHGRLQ

Regarding `Cc1ccc(CN2CCc3ncnc(C4CC4)c3CC2)s1`, the Percent Effect was 1.05% in assay [1]; 5.33% in assay [2]; 5.76% in assay [3]; -4.5% in assay [4]; -5.41% with Trypanosoma cruzi; -54.3% in [5]. Moreover, the Percent Effect in assay [6] is 6.15%; in the assay filed under Homo sapiens, 43.3%; in assay [7], 8.33%; in [8], 12.5%; in [9], -7.16%.

Take `Cn1ccnc1COc1ccc(CN2CCN(CCO)CC2)cc1`: the Percent Effect in [1] is -4.05%; in [2] it was 20.8%; in assay [3], -12.5%; in assay [4], -0.317%; in the assay on Trypanosoma cruzi, -3.18%; in assay [5] it was -3.2%. The Percent Effect was 5.07% in assay [6]; 29.4% in the assay listed under Homo sapiens; 10.7% in assay [7]; 2.44% in [8]; -9.14% in assay [9].

With `COc1ccccc1CC(=O)NCCCN1CCCC1C(=O)N(C)C` (stereo not drawn), the Percent Effect was -0.00806% in [1]; 8.22% in assay [2]; -2.99% in assay [3]; 6.95% in assay [4]; 2.35% with Trypanosoma cruzi; 8.64% in [5]. The Percent Effect in assay [6] was 18.6%; in the assay listed under Homo sapiens, -15.4%; in assay [7], 6.45%; in assay [8], -2.5%; in [9] it was -6.6%.

For the compound `N#CCCN(C(=O)CN1CCCC1C1CCCCC1)c1ccccc1` (stereo not drawn), the Percent Effect in assay [1] is -2.43%; in assay [2], 0%; in assay [3], -4.92%; in assay [4], 3.65%; in the assay with Trypanosoma cruzi, -1.56%; in assay [5] it was 2.5%. The Percent Effect in assay [6] came to 15.1%; in the assay filed under Homo sapiens, 17.1%; in assay [7], 12.9%; in [8], 8.54%; in [9], 0.924%.

For `CCNC(=O)c1ncn2c1CN(C)S(=O)(=O)c1ccccc1-2`, the Percent Effect was 0.812% in assay [1]; 2.74% in assay [2]; 2.65% in assay [3]; 7.01% in assay [4]; -2.58% with Trypanosoma cruzi; -2% in assay [5]. In addition, the Percent Effect was 14% in assay [6]; 11% in the assay filed under Homo sapiens; 1.04% in assay [7]; 6.17% in [8]; -0.402% in [9].

Turning to `COc1cc2cc(C(=O)N[C@@H](C)C(=O)O)n(C)c2c(OC)c1OC`, the Percent Effect was 0.309% in assay [1]; 4% in assay [2]; 0.773% in [3]; 3.31% in assay [4]; -5.89% in the assay with Trypanosoma cruzi; -12.8% in assay [5]. Moreover, the Percent Effect in assay [6] is 13.1%; in the assay listed under Homo sapiens, 0.994%; in assay [7], 8.47%; in assay [8], 7.69%; in assay [9] it was -9.47%.

Turning to `Cc1ncc(CNC(=O)CCc2cccc(F)c2)c(C2CCCN2C)n1` (stereo not drawn), the Percent Effect was -7.92% in assay [1]; 9.46% in assay [2]; -0.703% in [3]; 1.74% in [4]; 0.988% in the assay on Trypanosoma cruzi; -3.94% in assay [5]. For the same compound, the Percent Effect is 5.15% in assay [6]; 2.42% in the assay listed under Homo sapiens; 2.15% in [7]; 9.09% in [8]; -19.1% in assay [9].

As for `CC(=O)NCCNC(=O)c1sc(-c2ccc(Cl)s2)nc1C`, the Percent Effect in assay [1] was -6.51%; in assay [2], 10.8%; in [3] it was 5.52%; in [4] it was -4.05%; with Trypanosoma cruzi, -5.29%; in [5], 1.29%. Also, the Percent Effect in assay [6] was 4.67%; in the assay listed under Homo sapiens it was 11.1%; in [7], 0.99%; in assay [8], -79.3%; in assay [9] it was -0.599%.
